Measured values reported in the supplement of paper PMC12297408.
Counter-ions that a name gives are not always drawn. Values without a mark were called inactive.

System: Plasmodium falciparum NF54/iGP1_RE9H ulg8 stage V gametocytes
Assay: gametocyte viability (luciferase signal relative to DMSO control) (% of DMSO control); higher = less gametocytocidal activity, active = 50 or less
Conditions: concentration: 1 µM; exposure time: 72 h
Description: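 Synchronous P. falciparum NF54/iGP1_RE9H ulg8 mature stage V gametocytes (day 12) were exposed to Cayman Epigenetics Screening Library compounds at 10 µM or 1 µM for 72 h at 37 °C. Viability was read as RE9H luciferase bioluminescence, normalised to DMSO plate controls (100%); 50 µM methylene blue was the positive control.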

Compound	gametocyte viability
CC1=CC(=O)c2c(O)cccc2C1=O [Plumbagin]	71.2
N[C@@H]1C[C@H]1c1ccccc1 [Tranylcypromine (hydrochloride)]	91.7
COc1cc(C(=O)N2CC[C@@H](O)[C@@H](N)C2)cc2nc(-c3cc4ccccc4n3CC3CC3)n(C)c12 [GSK484 (hydrochloride)]	94.7
Cc1sc2c(c1C)C(c1ccc(Cl)cc1)=NC(CC(=O)O)c1nnc(C)n1-2 (single isomer, unassigned; (+)) [(+)-JQ1 (free acid)]	85.8
Cc1sc2c(c1C)C(c1ccc(Cl)cc1)=N[C@@H](CC(N)=O)c1nnc(C)n1-2	90.9
CN(C)NC(=O)CCC(=O)O [Daminozide]	95.2
C[S+]([O-])CCCCN=C=S (centres undefined) [Sulforaphane]	99.8

Same assay, conditions: concentration: 10 µM; exposure time: 72 h

Compound	gametocyte viability
CC1=CC(=O)c2c(O)cccc2C1=O [Plumbagin]	16.7 (active)
N[C@@H]1C[C@H]1c1ccccc1 [Tranylcypromine (hydrochloride)]	91.4
COc1cc(C(=O)N2CC[C@@H](O)[C@@H](N)C2)cc2nc(-c3cc4ccccc4n3CC3CC3)n(C)c12 [GSK484 (hydrochloride)]	41.8 (active)
Cc1sc2c(c1C)C(c1ccc(Cl)cc1)=NC(CC(=O)O)c1nnc(C)n1-2 (single isomer, unassigned; (+)) [(+)-JQ1 (free acid)]	88.2
Cc1sc2c(c1C)C(c1ccc(Cl)cc1)=N[C@@H](CC(N)=O)c1nnc(C)n1-2	93.5
CN(C)NC(=O)CCC(=O)O [Daminozide]	88.8
C[S+]([O-])CCCCN=C=S (centres undefined) [Sulforaphane]	96.2
